Compounds with a hit are over-represented: about 2.4% of the library has one in this group of screens.
D2 ag-1 = D2 dopamine receptor (human) agonism; 340,000 compounds, 0.53% hits; AID 485358; HEK293 T-REx D2 cells, calcium flux agonist mode; activation, % at 2 µM;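 active = activation over 3 SD above normal in the single-dose calcium agonist read, cut at about 30% in these data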; also: 0% is about no effect
Target sequence (P14416 whole entry, looked up): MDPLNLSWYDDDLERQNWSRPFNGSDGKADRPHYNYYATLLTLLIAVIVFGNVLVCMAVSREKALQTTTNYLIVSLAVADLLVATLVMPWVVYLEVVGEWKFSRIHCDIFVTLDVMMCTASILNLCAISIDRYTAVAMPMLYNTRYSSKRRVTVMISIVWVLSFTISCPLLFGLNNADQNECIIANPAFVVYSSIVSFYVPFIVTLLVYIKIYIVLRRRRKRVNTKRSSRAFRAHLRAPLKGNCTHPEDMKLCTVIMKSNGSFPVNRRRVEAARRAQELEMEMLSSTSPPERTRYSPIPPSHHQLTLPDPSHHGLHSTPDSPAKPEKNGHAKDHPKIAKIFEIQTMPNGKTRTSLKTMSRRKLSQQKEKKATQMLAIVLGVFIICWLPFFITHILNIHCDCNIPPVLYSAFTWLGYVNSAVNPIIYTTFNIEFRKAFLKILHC
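Tetracycline-induced HEK293 Trex cells with D2 receptor force-coupled to calcium signaling, plated overnight at 30 C and loaded with no-wash calcium dye. Calcium flux read kinetically for 180 s after compound addition; responses flag agonists.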
D2 antagonist = D2 dopamine receptor (human) antagonism; P14416; HEK293 TREx D2 cells, calcium flux, dopamine EC80; inhibition, % at 10 µM; 340,000 compounds, 2% hits; AID 485344; in the data active = inhibition above about 30%; inactive = below that, where a call was filed; also: 0% is about no effect
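HEK293 T-REx D2 cells, tet-induced, calcium dye no-wash. Cpd pintool add, 180 s kinetic, then EC80 DA, 180 s kinetic. Ca flux read.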
D2 PAM-1 = potentiates the human D2 dopamine receptor allosterically | P14416 | DiscoveRx D2 beta-arrestin cells, luminescence, 90 min; 100% = 57 uM dopamine signal | potentiation, % (no concentration beside the values) | 360,000 compounds, 0.23% hits; in the data active = potentiation above about 50%
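PathHunter beta-arrestin assay in DiscoveRx D2 cells. Compounds were added with an EC20 of dopamine (50 nM final) for 90 min at 37 deg C. Luminescence was read 1 h after detection reagent, with 57 uM dopamine as the EC100 control.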
D2 ag-2 = human D2 receptor agonism in beta-arrestin assay. 360,000 compounds, 0.084% hits. AID 624465. DiscoveRx PathHunter D2 beta-arrestin, luminescence, 90 min; 100% = 57 uM dopamine signal. activation, % (no concentration beside the values); in the data active = activation above about 40%
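Agonist mode: compounds alone added to overnight-plated D2 PathHunter cells for 90 min at 37 C, with 57 uM final dopamine (EC100) defining full response. Beta-arrestin recruitment detected by chemiluminescent reagent, read after 1 h at ambient temperature.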
D2 PAM-2 = D2 dopamine receptor (human) potentiation. AID 485347. HEK293 T-REx D2, calcium flux, EC20 dopamine potentiation. P14416. potentiation, % at 10 µM. 340,000 compounds, 0.34% hits;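 active = potentiation over 3 SD above the plate norm, cut at about 30% in these data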; also: 0% is about no effect
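Tetracycline-induced HEK293 T-REx cells force-coupled to calcium signalling expressed D2; compounds were pin-added after a 10 s baseline, read kinetically 180 s, then an EC20 dopamine challenge followed with a further 180 s calcium read.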
* marks the source's active call; other numbers are inactive results; ? = inconclusive; . = no result given.

SMILES	D2 ag-1	D2 antagonist	D2 PAM-1	D2 ag-2	D2 PAM-2
COc1cc(CN2CCN(Cc3ccc(C)cc3)C(CCO)C2)cc(OC)c1O (stereo not given)	1	57*	-16	3	-18
COc1ccc(N(C(=O)c2snc(C(N)=O)c2N)C(C(=O)NCc2ccccc2)c2ccc(O)cc2)cc1 (stereo not given)	0	0	1	0	-3
O=[N+]([O-])c1ccccc1/C=C/CN1CCCCC1	0	36*	-20	6	-18
COC(=O)c1cc2oc3ccccc3c2n1CC(=O)Nc1cc(OC)cc(OC)c1	0	.	.	.	-4
CCCNC(=O)CS(=O)(=O)Cc1nc(-c2ccccc2C)oc1C	0	40*	-3	-3	6
CCOc1cc2sc(N3CCC(C(=O)Nc4ccccc4C(=O)OC)CC3)nc2cc1Br	0	.	.	.	-1
CN1CCN(C(=O)CSc2nc(-c3cccs3)ccc2C#N)CC1	-1	-5	-5	2	37*
CCOCCc1nn2c(=O)cc(COC(=O)c3ccccc3NC(=O)c3ccc(C)cc3)nc2s1	2	.	.	.	2
NC(=O)CSc1nc2ccccc2c(=O)n1-c1ccccc1	0	41*	-7	2	5
O=C(CCN1CCCCC1)Nc1cccc(Br)c1	0	55*	-6	-5	-11
COc1ccc(-n2nc([N+](=O)[O-])c(=NCCc3cccc(C)c3)n2O)cc1	0	6	65*	8	-5
CCCN(c1c(C)n(C)n(-c2ccccc2)c1=O)S(=O)(=O)c1ccc(C)cc1	-1	.	.	.	15
CN(C)c1ccc2c3c(cccc13)C(=O)N(c1ccccc1)C2=O	8	16	.	.	-6
O=C(CCC1CCCCC1)Nc1nccs1	0	43*	-14	0	-5
Cn1nnc2cc(C(=O)Nc3ccccc3)ccc21	1	13	-2	-3	11
O=c1nc2ccccc2c2n1CC(CN1CCN(C(c3ccccc3)c3ccccc3)CC1)N2 (stereo not given)	-1	47*	-16	-1	-27
CCC(O)(CCN1CCCCC1)c1ccccc1 (stereo not given)	0	-4	-14	-3	-2
CC(=O)NC(=S)Nc1ccccc1C(=O)Nc1ccccc1	2	47*	-19	-5	6
CC(CN1CCN(Cc2ccccc2)CC1)c1ccccc1 (stereo not given)	0	0	-64	-4	1
Cc1cc(=O)[nH]c(Nc2c(C)n(C)n(-c3ccccc3)c2=O)n1	1	23	3	-2	-5
CCNC(=O)Nc1ccc(-n2nc(C)c(C(=O)OCC)c2C)nc1	-1	45*	-5	2	1
O=S(=O)(c1ccc(-c2csc(-c3cccnc3)n2)cc1)N1CCCCC1	1	37*	16	4	-4
COc1ccc(CCNC(=O)C(=O)c2cn(CC(=O)N3CCCC3)c3ccccc23)cc1	.	.	-10	-2	.
COc1ccc(CNc2nc3c(-c4cccc(C)c4)nnn3c3ccccc23)cc1	1	.	.	.	2
CCc1ccc(C(=O)NN(C(=O)c2ccc(CC)cc2)C(C)(C)C)cc1	-1	0	-16	-2	2
SMILES	D2 ag-1	D2 antagonist	D2 PAM-1	D2 ag-2	D2 PAM-2
O=C(COC(=O)c1ccc([N+](=O)[O-])o1)NC1CCS(=O)(=O)C1 (stereo not given)	0	33*	?	6	8
Cc1ccccc1S(=O)(=O)N(CC(O)CN1CCCCC1)c1ccccc1 (stereo not given)	1	54*	-12	-1	-17
CCCCCn1c(Sc2ccccc2)nc2c1c(=O)[nH]c(=O)n2C	0	31*	-7	-1	5
CCC(CC)C(=O)Nc1c(C(=O)N2CCN(c3ccccc3F)CC2)oc2ccccc12	-1	.	.	.	1
Cc1ccccc1CNC(=O)c1ccc2[nH]c(C)c(C)c2c1	0	.	.	.	10
COCCCNS(=O)(=O)c1ccc2c(c1)OCCO2	0	34*	-5	-2	3
Cc1ccc(-c2nc(CS(=O)CC(=O)NCCN3CCCC3)c(C)o2)cc1 (stereo not given)	-1	-5	-4	-5	-7
